Data: PMC12136788
Where a chain is given by its changes, count along the chain named. In all, about 5,800 sequences were measured (“enrichment r”: median about 0.68, highest 2% from about 11 on). The sample as a whole holds a higher share of the highest values than the screen did.

B1: chr6:43570573:43570674:-|CDS|ENSG00000124571|unk|FALSE|unique (ssRNA)
RNA: GGGAGUUCUACAGUCCGACGAUCGGUGUAGGAAACACAGACAGAAUUGGUGAUGUUUAUCCUUUUGCGACUGGCAGAGGAUGUAGUGACUUUUCAGACACUUCCCCCUCAAAGAAGAAGGGACAUCCAGCAAACAUUAACCCACAACAGAGGAUUGAGCAUCA
B2: chr11:73394502:73394603:+|CDS|ENSG00000054967|msi1|total|mutant (ssRNA)
RNA: GGGAGUUCUACAGUCCGACGAUCCACCAUCUCCACACCGUGCAGGGCCUGGCCUCGCUCUCUGGCCCCUGCUGCUCCCGCUGCCGCCAGAAGAAGUGGCCCGAGGUGCUGCUGUCCCCUGAGGCUGCCGCCGCCACUACUCCUCAACAGAGGAUUGAGCAUCA
B3: chr3:107805913:107806014:+|3pUTR|ENSG00000114439|msi1_unk|FALSE|overlapping (ssRNA)
RNA: GGGAGUUCUACAGUCCGACGAUCUACAUGGAGAUUUAAGUUUAAGAUGGUUUAUAUAAUAGGUUAUACCUACAUUUAUAUUGUAGAAUAAAUAUUAAAAAGCCUGUUCCAGAGACUCCCAAGCAGCCUGGGCAGGCAGAUGUACAACAGAGGAUUGAGCAUCA
B4: chr8:144773268:144774605:-|CDS|ENSG00000196378|control|control|control (ssRNA)
RNA: GGGAGUUCUACAGUCCGACGAUCCACCAGAGGAUUCACACUGGGGAGAAACCCUACAAGUGUGGGGAGUGUGGGAAGCACUUUAGCGCCUACUCUUCCCUGAUUUAUCACCAGAGAAUCCACACCGGAGAGAAACCCUAUAAACAACAGAGGAUUGAGCAUCA
B5: chr7:123692404:123692516:-|CDS|ENSG00000106299|unk|total|mutant (ssRNA)
RNA: GGGAGUUCUACAGUCCGACGAUCCCUGCCUUCUGAUGGGGACCAUCAGGUUCCAACUACUGCAGGAAACAAAGCAGCUCUUUCCGAUCAAAUCCGAGAGGGUGCUCAGCUAAAAAAAGUGGAGCAGAACAGUCGGCCAGUGUCCAACAGAGGAUUGAGCAUCA
B6: chr2:32377587:32377702:+|CDS|ENSG00000115760|unk|FALSE|unique (ssRNA)
RNA: GGGAGUUCUACAGUCCGACGAUCGGUGAAAUGUCAGUAUAUCUCUGCUGUGGAUAAAGUUAUAUUUGUGGAUGAUUAUGCAGUAGGGUGUAGGAAGGACCUUAAUGGAAUCUUGUUGUUAGACACUGCUCUGCAAACUCCAGUCAACAGAGGAUUGAGCAUCA
B7: chr15:69268886:69268987:+|CDS|ENSG00000138604|unk|total|mutant (ssRNA)
RNA: GGGAGUUCUACAGUCCGACGAUCGGAGUUAAAGCUGUGUUUAUGAAUAAACAUGACUGGUAUGAAGAAUAUCCAACCACACCCCGCUCUUUUGUUUUAAAUGGCUUUAUGUAUUCUUUAAUUGGGCUGUAUGACUUAAAAGAACAACAGAGGAUUGAGCAUCA
B8: ENSG00000107863:be:win_3351|CDS|ENSG00000107863|bound_else_gene|NA|bound_elsewhere_windowed (ssRNA)
RNA: GGGAGUUCUACAGUCCGACGAUCAAAAGACAAAGGCACAUGGAGAAAAGGCAUUCCAAGUAUCAUGAGAAAGACAUUUGAGAAAAAGCCAACUGCUACAGGAACUUUCGGCGUCCGACUAGAUGACUGCCCACCAGCUCAUACCAACAGAGGAUUGAGCAUCA
B9: chr1:150220393:150220494:-|3pUTR|ENSG00000143401|msi1_unk|FALSE|overlapping (ssRNA)
RNA: GGGAGUUCUACAGUCCGACGAUCAUUGUAUGUAGAGAAAAAUUUUCAUUGACUCCCAUUGUGGAAUUCCCUAGCAAUUUAUUUAGACUUAAUUUUUUAAAUUCAAGCUUACUGUAUUAGUCAUUUUUAGCCCAUAAUUAAAACCAACAGAGGAUUGAGCAUCA
B10: chr10:92030311:92030412:+|3pUTR|ENSG00000095564|unk|FALSE|unique (ssRNA)
RNA: GGGAGUUCUACAGUCCGACGAUCAUAUAAGAUUGAAACUGUAAAAUAUAUGCAACUGUGUGUUAUUUGUAGGAAAUGGUCACUAGAAAGAGCAAAAGAUUAUUCAGGUAUACAGGUUUUUUUUCAUUGUUUAGGAUUUUAACUCAACAGAGGAUUGAGCAUCA
B11: chr1:235448940:235449205:-|3pUTR|ENSG00000162885|unk|total|mutant (ssRNA)
RNA: GGGAGUUCUACAGUCCGACGAUCAACCGAGAAUUCCAUUAAAACCCGUCUUAUGACAGAUAUUAACUGUGUUCAGAUUUUAUCCGGCCCGCCCGUUUCUUUCUAUUUAAUAUUUAAAUCUUAUCAUGAAAUGCAGUGAUGAGCCAACAGAGGAUUGAGCAUCA
B12: chr5:75599425:75599511:+|3pUTR|ENSG00000122008|msi1_unk|FALSE|overlapping (ssRNA)
RNA: GGGAGUUCUACAGUCCGACGAUCGAAUAGCUUAAUUAAGAACUCACAGACUUUGACAAAGUGGUAACUAGACUUUUAAUUACUAGAUUCUUCAAAUUAGGCUUAAUGCCUGCUAGCAUGCCAAUCCAAUCCCAUGACUGAUGUCAACAGAGGAUUGAGCAUCA
B13: ENSG00000172071:stop:overlap|stop_codon|ENSG00000172071|stop_codon|NA|stop_codon (ssRNA)
RNA: GGGAGUUCUACAGUCCGACGAUCCAUCGGGAACAAAACAUUCAAGACAGUCCAACAACUCCCAUAGCCCUUUGCCAAGCAAUUAGCCUUAAGUUGUGCUAGCAACCCUAAUAGGUGAUGCAGAUAAUAGCCUACUUCUUAGAACAACAGAGGAUUGAGCAUCA
B14: chr1:150220393:150220494:-|3pUTR|ENSG00000143401|msi1_unk|total|mutant (ssRNA)
RNA: B9 RNA with U32C, A33C, U71C, A72C, U83C, A84C, U117C, A118C, U127C, A128C
B15: chr4:140550230:140550341:+|CDS|ENSG00000179387|unk|FALSE|unique (ssRNA)
RNA: GGGAGUUCUACAGUCCGACGAUCGAAUUUGACAAGUUUUGGUUUGAAGAAGAACCAGAAAGCAUUAUGUAUUUCAAUUUGUAUAGAGAGAAGUUUCAUGAAAAGAUUAAAGGACUUUUACUGGAUUGUAAUGUAGCACUUACUCAACAGAGGAUUGAGCAUCA
B16: chr2:167954955:167954998:-|3pUTR|ENSG00000198648|msi1_unk|FALSE|overlapping (ssRNA)
RNA: GGGAGUUCUACAGUCCGACGAUCGUUGUAUUUAGAAAUUAAUAUACUUAUAAAAUUAAGAUUUAUUAGCCAAACUUGAAUUCUAGUUUUAAAACUGACUGUGAAUUUUAUUUUUCAUAUAUUUAUGCAUUACACACCUUAGCUCAACAGAGGAUUGAGCAUCA
B17: chrX:85861749:85861850:-|3pUTR|ENSG00000188419|msi1|FALSE|unique (ssRNA)
RNA: GGGAGUUCUACAGUCCGACGAUCCUAAUUUAAAAUUUCAGAAAAUGCUAUUAAAGAAUUUUGAUUCAAGUAUUUAAACUGUUUAGUUAUGCAUGCUUCUUAUUAACCGAAAAUGAUAAUACCAUUUAGUUUAGUGAUCAGUAUCAACAGAGGAUUGAGCAUCA
B18: chr2:167954955:167954998:-|3pUTR|ENSG00000198648|msi1_unk|total|mutant (ssRNA)
RNA: B16 RNA with U32C, A33C, U66C, A67C, U83C, A84C, U139C, A140C
B19: chr5:75599425:75599511:+|3pUTR|ENSG00000122008|msi1_unk|total|mutant (ssRNA)
RNA: B12 RNA with U27C, A28C, U68C, A69C, U83C, A84C, U97C, A98C, U113C, A114C
B20: chr1:235448940:235449205:-|3pUTR|ENSG00000162885|unk|FALSE|unique (ssRNA)
RNA: B11 RNA with C26U, C27A, C45U, C46A, C83U, C84A, C88U, C89A, C92U, C93A

target: T1, UNK ZnF1-6 (called full-length) (human, UniProt Q9C0B0 30-357); experiment: nsRBNS (natural sequence RNA bind-n-seq); RBNS binding buffer (assumed for nsRBNS): 25 mM Tris pH 7.5, 150 mM KCl, 3 mM MgCl2, 0.01% Triton X-100, 500 ug/ml BSA, 20 U/ml SUPERase-In, 4 C; UNK is unkempt and MSI1 is Musashi-1; names of the RNAs are library labels; protein concentration not given here; high values mean tight binding
T1 sequence: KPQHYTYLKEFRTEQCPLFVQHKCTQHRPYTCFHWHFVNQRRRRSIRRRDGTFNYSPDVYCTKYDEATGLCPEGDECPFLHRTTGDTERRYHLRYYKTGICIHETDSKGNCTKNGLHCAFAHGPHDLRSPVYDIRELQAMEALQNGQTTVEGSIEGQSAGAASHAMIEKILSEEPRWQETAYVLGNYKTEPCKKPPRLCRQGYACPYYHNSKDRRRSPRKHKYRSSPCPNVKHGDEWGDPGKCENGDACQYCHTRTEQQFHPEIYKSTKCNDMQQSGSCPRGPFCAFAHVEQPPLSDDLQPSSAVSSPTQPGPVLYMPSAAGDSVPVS

Binder	binding signal [enrichment R]
B1	0.529
B2	0.888
B3	1.89
B4	0.587
B5	0.493
B6	0.488
B7	0.547
B8	0.507
B9	228
B10	3.36
B11	2.39
B12	38.5
B13	1.57
B14	2.56
B15	0.651
B16	15.2
B17	2.27
B18	3.43
B19	0.537
B20	35.6
